Assay results reported in PubChem BioAssay (Tox21).
Activity calls are given as the source filed them. Unless noted, the call rests on the fitted dose curve; in most records, active means well fitted curve in the direction sought with a large enough effect in the repeat runs; inconclusive means weak or mixed curves; inactive means no such curve, though single readings can be large; an effect the other way counts as inactive or inconclusive.

Columns and labels:
[1] = qHTS assay to identify small molecule antagonists of the thyroid receptor (TR) signaling pathway - cell viability counter screen (AID 743064); conditions: GH3.TRE-Luc viability, CellTiter-Fluor, 24 h; series mostly up to 70.3 µM; further: nearly all actives have a fitted effect of over 50% in size; further: potency means the concentration at half of the fitted maximal effect
How it was run: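 Rat GH3 pituitary tumor cells stably expressing two TR response elements driving luciferase were plated, rested 4 h, then dosed with library compounds and T3 (1 nM final). After 23.5 h at 37 °C, CellTiter-Fluor was added for 30 min and fluorescence recorded.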

[2] = qHTS assay to identify small molecule antagonists of the thyroid receptor (TR) signaling pathway (AID 743065); conditions: GH3.TRE-Luc, T3-stimulated luciferase inhibition, 23.5 h; series mostly up to 70.3 µM; further: nearly all actives have a fitted effect of over 55% in size; further: potency means the concentration at half of the fitted maximal effect
How it was run: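 GH3.TRE-Luc rat pituitary cells (two TREs driving luciferase) were dosed with compound, then stimulated with 1 nM T3 (final) for 23.5 h at 37 C. ONE-Glo luminescence was the read-out, with CellTiter-Fluor fluorescence as the cytotoxicity counter-screen.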

[3] = test system: thyroid hormone receptor (rat, GH3 cells); assay: qHTS assay to identify small molecule agonists of the thyroid receptor (TR) signaling pathway (AID 743066; calls by dose curve); conditions: GH3.TRE-Luc cells, TR agonist luciferase, 24 h; series mostly up to 83.9 µM
[4] = qHTS assay to identify small molecule antagonists of the estrogen receptor alpha (ER-alpha) signaling pathway - cell viability counter screen (AID 743074; calls by dose curve; further: nearly all actives have a fitted effect of over 45% in size); conditions: ERalpha-bla HEK293 viability, CellTiter-Glo luminescence, 18 h; series mostly up to 69.4 µM
[5] = target: Estrogen receptor (Homo sapiens) (UniProt P03372); assay: qHTS assay to identify small molecule agonists of the estrogen receptor alpha (ER-alpha) signaling pathway (AID 743075; calls by dose curve; further: potency means the concentration at half of the fitted maximal effect); conditions: HEK293 ER-alpha-UAS-bla, beta-lactamase FRET ratio, 18 h; series mostly up to 70.1 µM
Estrogen receptor (Homo sapiens), sequence (P03372 whole entry, looked up): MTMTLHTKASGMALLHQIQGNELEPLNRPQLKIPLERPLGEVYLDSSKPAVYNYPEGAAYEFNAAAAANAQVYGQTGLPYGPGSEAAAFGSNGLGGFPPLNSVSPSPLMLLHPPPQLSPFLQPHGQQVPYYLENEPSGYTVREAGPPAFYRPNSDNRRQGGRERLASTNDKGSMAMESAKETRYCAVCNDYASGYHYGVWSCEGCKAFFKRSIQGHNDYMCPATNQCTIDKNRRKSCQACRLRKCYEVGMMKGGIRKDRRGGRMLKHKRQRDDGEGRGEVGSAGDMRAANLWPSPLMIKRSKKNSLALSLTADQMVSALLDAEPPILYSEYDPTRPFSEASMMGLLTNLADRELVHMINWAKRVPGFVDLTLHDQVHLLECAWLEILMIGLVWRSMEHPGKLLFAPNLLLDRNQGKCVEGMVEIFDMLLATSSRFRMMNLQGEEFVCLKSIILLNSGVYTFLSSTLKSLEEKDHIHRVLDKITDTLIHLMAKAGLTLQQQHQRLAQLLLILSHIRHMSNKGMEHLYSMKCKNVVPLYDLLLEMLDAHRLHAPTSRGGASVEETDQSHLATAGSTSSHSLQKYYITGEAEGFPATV

[6] = target: Estrogen receptor (Homo sapiens) (UniProt P03372); assay: qHTS assay to identify small molecule agonists of the estrogen receptor alpha (ER-alpha) signaling pathway using the BG1 cell line (AID 743079); conditions: BG1Luc4E2 cells, ERE-luciferase agonist, 22 h; activation: at 70.3 µM (top of the series); further: nearly all actives have a fitted effect of over 20% in size; further: potency means the concentration at half of the fitted maximal effect
[7] = qHTS assay to identify small molecule antagonists of the estrogen receptor alpha (ER-alpha) signaling pathway using the BG1 cell line (AID 743080; calls by dose curve;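 further: BG1 cells stimulated with 17beta-estradiol alongside compound; nearly all actives have a fitted effect of over 25% in size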; further: potency means the concentration at half of the fitted maximal effect); conditions: BG1Luc4E2 ERE-luciferase antagonist mode, luminescence; series mostly up to 70.3 µM
How it was run: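 BG1Luc4E2, endogenous ER-alpha, 4xERE-luc; 5 d charcoal-stripped FBS, phenol red free; 24 h plating; cpd + 17beta-estradiol 21.5 h, 37 C/5% CO2; CellTiter-Fluor viability 30 min, then ONE-Glo luciferase 30 min RT.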

[8] = qHTS assay to identify small molecule antagonists of the estrogen receptor alpha (ER-alpha) signaling pathway using the BG1 cell line - cell viability counter screen (AID 743081); conditions: BG1Luc4E2 viability, CellTiter-Fluor, 22 h; series mostly up to 70.3 µM;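 further: compound given together with 17beta-estradiol as the ER stimulus; nearly all actives have a fitted effect of over 45% in size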; further: potency means the concentration at half of the fitted maximal effect
Aromatase (Homo sapiens) = Aromatase (Homo sapiens) (UniProt P11511); assay: qHTS assay to identify aromatase inhibitors (AID 743083); conditions: MCF-7 aro ERE, testosterone-driven ERE luciferase, 24 h; series mostly up to 70.3 µM; further: nearly all actives have a fitted effect of over 55% in size
Aromatase (Homo sapiens), sequence (P11511 whole entry, looked up): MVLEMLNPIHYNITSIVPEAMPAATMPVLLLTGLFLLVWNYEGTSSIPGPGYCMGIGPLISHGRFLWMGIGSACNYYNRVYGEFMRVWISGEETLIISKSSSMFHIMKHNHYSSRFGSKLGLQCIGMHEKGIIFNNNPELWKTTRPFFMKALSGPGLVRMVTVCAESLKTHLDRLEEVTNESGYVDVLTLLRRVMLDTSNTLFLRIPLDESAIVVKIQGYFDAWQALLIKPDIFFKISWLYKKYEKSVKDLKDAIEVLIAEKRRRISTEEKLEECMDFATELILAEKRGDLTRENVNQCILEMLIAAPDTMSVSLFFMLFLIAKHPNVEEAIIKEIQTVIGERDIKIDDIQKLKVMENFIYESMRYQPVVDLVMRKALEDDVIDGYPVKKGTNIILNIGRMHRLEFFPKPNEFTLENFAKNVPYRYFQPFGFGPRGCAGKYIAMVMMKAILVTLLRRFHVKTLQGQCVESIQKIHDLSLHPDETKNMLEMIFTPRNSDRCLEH

[9] = qHTS assay to identify aromatase inhibitors - cell viability counter screen (AID 743084); conditions: MCF-7 aro ERE viability, CellTiter-Fluor, 24 h; series mostly up to 70.3 µM;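 further: cells stimulated with testosterone during compound exposure; nearly all actives have a fitted effect of over 55% in size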; further: potency means the concentration at half of the fitted maximal effect
[10] = target: Aryl hydrocarbon receptor (Homo sapiens) (UniProt P35869); assay: qHTS assay to identify small molecule that activate the aryl hydrocarbon receptor (AhR) signaling pathway (AID 743085); conditions: HepG2 AhR-luc (HG2L7.5c1), luciferase, 24 h; series mostly up to 70.3 µM; further: nearly all actives have a fitted effect of over 15% in size; further: potency means the concentration at half of the fitted maximal effect;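 on activation: HG2L7.5c1 human HepG2 liver cells with stably integrated DRE-driven firefly reporter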
Aryl hydrocarbon receptor (Homo sapiens), sequence (P35869 whole entry, looked up): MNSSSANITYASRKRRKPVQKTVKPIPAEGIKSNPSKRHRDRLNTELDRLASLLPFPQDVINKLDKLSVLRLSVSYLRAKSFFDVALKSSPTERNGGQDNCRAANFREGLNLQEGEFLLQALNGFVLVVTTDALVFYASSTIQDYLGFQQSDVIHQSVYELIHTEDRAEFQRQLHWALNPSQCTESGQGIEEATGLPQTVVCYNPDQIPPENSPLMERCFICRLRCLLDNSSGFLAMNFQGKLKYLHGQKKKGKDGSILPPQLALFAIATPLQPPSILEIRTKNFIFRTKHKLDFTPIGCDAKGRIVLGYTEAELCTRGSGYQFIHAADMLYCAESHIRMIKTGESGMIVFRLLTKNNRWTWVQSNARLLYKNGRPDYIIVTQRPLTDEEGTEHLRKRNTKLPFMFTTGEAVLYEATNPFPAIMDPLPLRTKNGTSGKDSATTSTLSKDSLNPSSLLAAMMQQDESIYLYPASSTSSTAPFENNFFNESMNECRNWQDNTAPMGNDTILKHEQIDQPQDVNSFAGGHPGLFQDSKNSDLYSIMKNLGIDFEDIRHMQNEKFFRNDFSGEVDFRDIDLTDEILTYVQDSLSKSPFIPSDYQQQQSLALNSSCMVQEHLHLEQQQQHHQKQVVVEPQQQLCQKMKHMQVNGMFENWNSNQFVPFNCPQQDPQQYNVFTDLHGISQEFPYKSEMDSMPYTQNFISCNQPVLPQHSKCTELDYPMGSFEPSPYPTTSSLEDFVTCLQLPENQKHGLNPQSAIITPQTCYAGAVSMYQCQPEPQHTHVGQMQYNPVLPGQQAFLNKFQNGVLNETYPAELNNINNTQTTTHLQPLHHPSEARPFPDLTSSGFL
How it was run: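 Compounds were tested in HepG2 hepatocellular carcinoma cells harbouring a stably integrated luciferase gene under control of 20 DREs. Increased reporter signal after 24 h treatment at 37C was taken as AhR activation.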

[11] = qHTS assay to identify small molecule that activate the aryl hydrocarbon receptor (AhR) signaling pathway - cell viability counter screen (AID 743086); conditions: HepG2-AhR-luc viability, CellTiter-Fluor, 24 h; series mostly up to 70.3 µM; further: nearly all actives have a fitted effect of over 45% in size; further: potency means the concentration at half of the fitted maximal effect
How it was run: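 HepG2-AhR-luc (HG2L7.5c1) cells, 4000/well, treated 24 h at 37 C with compound; viability measured as CellTiter-Fluor fluorescence after 30 min in the same wells as the luciferase read.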

[12] = target: Peroxisome proliferator-activated receptor gamma (Homo sapiens) (UniProt P37231); assay: qHTS assay to identify small molecule agonists of the peroxisome proliferator-activated receptor gamma (PPARg) signaling pathway (AID 743094; active means well fitted activation curve with a large enough effect in the signal ratio in the repeat runs, not every such curve was filed as active; inconclusive means weak or mixed curves, or effect the other way; inactive means no such curve, though single readings can be large or run the other way; the % refers to the signal ratio); conditions: HEK293H PPARg-UAS-bla, beta-lactamase FRET ratio, 17 h; series mostly up to 57 µM
Peroxisome proliferator-activated receptor gamma (Homo sapiens), sequence (P37231 whole entry, looked up): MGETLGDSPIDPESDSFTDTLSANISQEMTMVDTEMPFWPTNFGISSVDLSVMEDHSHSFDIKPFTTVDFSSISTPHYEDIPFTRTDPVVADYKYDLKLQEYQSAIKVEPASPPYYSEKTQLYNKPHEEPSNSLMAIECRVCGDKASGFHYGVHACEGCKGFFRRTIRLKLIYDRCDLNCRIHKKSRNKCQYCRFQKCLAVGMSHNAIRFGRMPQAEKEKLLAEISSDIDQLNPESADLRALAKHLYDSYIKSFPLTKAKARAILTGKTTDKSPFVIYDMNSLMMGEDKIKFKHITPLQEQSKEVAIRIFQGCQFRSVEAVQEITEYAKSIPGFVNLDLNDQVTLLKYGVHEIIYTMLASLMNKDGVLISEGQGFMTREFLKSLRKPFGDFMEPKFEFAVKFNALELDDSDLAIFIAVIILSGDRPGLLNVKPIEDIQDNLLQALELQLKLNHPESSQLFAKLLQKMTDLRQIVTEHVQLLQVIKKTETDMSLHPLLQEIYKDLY
How it was run: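 Agonist activity was taken from a beta-lactamase reporter (FRET substrate, 1 h at room temperature) in HEK293H cells carrying a PPARg UAS-bla construct. Compounds in DMSO were incubated 17 h at 37C after a 5 h cell pre-incubation.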

[13] = qHTS assay to identify small molecule antagonists of the peroxisome proliferator-activated receptor gamma (PPARg) signaling pathway - cell viability counter screen (AID 743194); conditions: PPARg-bla HEK293H viability, CellTiter-Glo luminescence, 17 h, co-treated with 50 nM rosiglitazone; series mostly up to 62.6 µM; further: nearly all actives have a fitted effect of over 55% in size; further: potency means the concentration at half of the fitted maximal effect
How it was run: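 Cytotoxicity counter screen in PPARg-bla HEK293H cells, same wells as reporter assay. Compounds plus 50 nM rosiglitazone (final) for 17 h at 37 C, then viability read by CellTiter-Glo luminescence.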

[14] = qHTS assay for small molecule agonists of the antioxidant response element (ARE) signaling pathway (AID 743202; active means well fitted activation curve with a large enough effect in the signal ratio in the repeat runs, not every such curve was filed as active; inconclusive means weak or mixed curves, or effect the other way; inactive means no such curve, though single readings can be large or run the other way; the % refers to the signal ratio); conditions: HepG2 ARE-bla reporter, beta-lactamase FRET, 16 h; series mostly up to 73.3 µM
How it was run: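 HepG2 ARE-bla cells; 16 h treatment at 37 C; FRET-based beta-lactamase fluorescence read after 2 h substrate incubation at room temperature.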

[15] = qHTS assay for small molecule agonists of the antioxidant response element (ARE) signaling pathway - cell viability counter screen (AID 743203; calls by dose curve; further: nearly all actives have a fitted effect of over 55% in size); conditions: ARE-bla HepG2 viability, CellTiter-Glo luminescence, 16 h; series mostly up to 73.3 µM
How it was run: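 Viability counter screen: CellTiter-Glo luminescence, read after 30 min at room temperature, in ARE-bla HepG2 wells. Compound exposure lasted 16 h at 37C/5% CO2, following a 5 h pre-incubation of the cells after plating.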

[16] = qHTS assay for small molecule activators of the heat shock response signaling pathway - cell viability counter screen (AID 743209); conditions: HSE-bla HeLa viability, CellTiter-Glo luminescence, 5 h; series mostly up to 62.6 µM; further: nearly all actives have a fitted effect of over 50% in size
How it was run: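 Cytotoxicity counter screen run in the same wells as the heat-shock bla reporter assay: HeLa HSE-bla cells, 5 h compound exposure at 37 C, viability read by CellTiter-Glo luminescence.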

[17] = target: Estrogen receptor (Homo sapiens) (UniProt P03372); assay: qHTS assay to identify small molecule antagonists of the estrogen receptor alpha (ER-alpha) signaling pathway (AID 743069; active means well fitted curve in the direction sought with a large enough effect in the signal ratio in the repeat runs, not every such curve was filed as active; inconclusive means weak or mixed curves, or effect the other way; inactive means no such curve, though single readings can be large or run the other way; the % refers to the signal ratio; further: potency means the concentration at half of the fitted maximal effect); conditions: HEK293 ER-alpha-UAS-bla, beta-lactamase ratio, antagonist mode; series mostly up to 69.4 µM
How it was run: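 In this cell-based reporter format, GripTite HEK293 cells harbouring ER-alpha-UAS-bla were grown overnight with 2% charcoal-stripped FBS, dosed with DMSO-dissolved compounds, then challenged with 17beta-estradiol. After 18 hr at 37C, beta-lactamase activity was detected by FRET fluorescence.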

[18] = target: Peroxisome proliferator-activated receptor gamma (Homo sapiens) (UniProt P37231); assay: qHTS assay to identify small molecule antagonists of the peroxisome proliferator-activated receptor gamma (PPARg) signaling pathway (AID 743191; calls by dose curve; further: nearly all actives have a fitted effect of over 30% in size; further: potency means the concentration at half of the fitted maximal effect); conditions: HEK293H PPARg-UAS-bla, beta-lactamase ratio, antagonist, 17 h; series mostly up to 62.6 µM
How it was run: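 GeneBLAzer PPARg UAS-bla HEK293H cells, 5 h post-plating, exposed to compounds 17 h at 37C. LiveBLAzer B/G FRET substrate added for 1 h at room temperature; beta-lactamase reporter read by fluorescence intensity.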

[19] = qHTS assay for small molecule activators of the heat shock response signaling pathway (AID 743210; active means well fitted activation curve with a large enough effect in the signal ratio in the repeat runs, with a control signal flat, not every such curve was filed as active; inconclusive means weak or mixed curves; the % refers to the signal ratio;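 further: HeLa cells with beta-lactamase reporter driven by heat shock elements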); conditions: HeLa HSE-bla reporter, beta-lactamase ratio, 5 h; series mostly up to 62.6 µM
How it was run: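 Following overnight attachment, HSE-bla HeLa cells received test compounds for 5 h at 37 C; beta-lactamase activity was then detected via FRET substrate fluorescence.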

Measured: Potency

O=c1[nH]ncc2ccccc12
inactive: [1] | [2] | [3] | [4] | [5] | [6] | [7] | [8] | Aromatase (Homo sapiens) | [9] | [10] | [11] | [12] | [13] | [14] | [15] | [16]

CC1(C)S[C@@H]2[C@H](NC(=O)C(c3ccccc3)S(=O)(=O)O)C(=O)N2[C@H]1C(=O)O (stereo not given in full)
inactive: [1] | [2] | [3] | [17] | [4] | [5] | [6] | [7] | Aromatase (Homo sapiens) | [9] | [10] | [11] | [12] | [18] | [13] | [15] | [16] | [19]

C(=C\c1ccccc1)/c1ccccc1
inactive: [1] | [2] | [3] | [17] | [4] | [5] | [8] | Aromatase (Homo sapiens) | [9] | [11] | [12] | [15] | [16] | [19]
active: [6] 60.6 µM | [10] 76.3 µM

CN1C(=O)N(c2ccccc2Br)Cc2cnc(Nc3ccc4c(c3)OCC(CO)O4)nc21 (stereo not given)
active: [1] 54.5 µM | [2] 27.3 µM | [17] 2.75 µM [cytotoxic] | [13] 49 µM
inactive: [3] | [16]

CCOC(=O)c1ccc(OCCN2C[C@H](O)[C@@H](O)[C@H](O)[C@H]2CO)cc1
inactive: [1] | [2] | [3] | [17] | [5] | [6] | [7] | [8] | Aromatase (Homo sapiens) | [9] | [10] | [11] | [12] | [13] | [15] | [16] | [19]

Brc1cc2ccccc2c2ccccc12
inactive: [1] | [2] | [3] | [17] | [4] | [5] | [6] | [7] | [8] | Aromatase (Homo sapiens) | [9] | [10] | [11] | [12] | [13] | [14] | [15] | [16] | [19]

O=C(O)CCCCCCCCCCCBr
inactive: [1] | [2] | [3] | [17] | [4] | [5] | [6] | [7] | [8] | Aromatase (Homo sapiens) | [9] | [10] | [11] | [13] | [15] | [16] | [19]

c1ccc(C[n+]2cccc3ccccc32)cc1
inactive: [1] | [2] | [3] | [4] | [5] | Aromatase (Homo sapiens) | [9] | [11] | [12] | [16] | [19]
active: [17] 49 µM [inconclusive] | [7] 61.1 µM

O=c1[nH]c2ccc(Cl)cc2o1
inactive: [1] | [2] | [3] | [17] | [4] | [5] | [6] | [7] | [8] | Aromatase (Homo sapiens) | [9] | [10] | [11] | [13] | [15] | [16] | [19]

CC(C)(C)C(=O)C(=O)O
inactive: [1] | [2] | [3] | [17] | [4] | [5] | [6] | [7] | [8] | Aromatase (Homo sapiens) | [9] | [10] | [11] | [12] | [13] | [15] | [16] | [19]

Nc1ccc(N=Nc2ccccc2)c(N)c1
active: [1] 53.3 µM | [6] 0.336 µM | [8] 26.7 µM | [9] 30 µM | [10] 30 µM | [11] 26.7 µM | [18] 42.7 µM
inactive: [2] | [3] | [17] | [4] | [5] | Aromatase (Homo sapiens) | [12] | [15] | [16]

C1C[C@@H]2[C@H]3CC[C@H](C3)[C@@H]2C1
inactive: [1] | [2] | [3] | [4] | [5] | [6] | [7] | [8] | Aromatase (Homo sapiens) | [9] | [10] | [11] | [12] | [18] | [13] | [14] | [15] | [16] | [19]

COc1ncnc(NS(=O)(=O)c2ccc(N)cc2)c1OC
inactive: [1] | [2] | [3] | [17] | [4] | [5] | [6] | [7] | [8] | Aromatase (Homo sapiens) | [9] | [11] | [12] | [13] | [15] | [16] | [19]

CCOc1ccccc1O[C@H](c1ccccc1)[C@H]1CNCCO1
inactive: [3] | [17] | [4] | [5] | [6] | [7] | [8] | Aromatase (Homo sapiens) | [9] | [10] | [12] | [13] | [15] | [16] | [19]
active: [1] 16.8 µM | [2] 26.6 µM

CCC(C)(C)OC
active: [5] 54.7 µM [activator] | [6] 68.2 µM
inactive: [1] | [2] | [3] | [4] | [7] | [8] | Aromatase (Homo sapiens) | [9] | [10] | [11] | [12] | [13] | [14] | [15] | [16] | [19]
